Data: PubChem BioAssay (Tox21)
Results filed as inconclusive are left out. Where a call stands in place of a potency, no number is given. Activity calls are given as the source filed them. The call rests on the fitted dose curve; in most records, active means well fitted curve in the direction sought with a large enough effect in the repeat runs; inconclusive means weak or mixed curves; inactive means no such curve, though single readings can be large; an effect the other way counts as inactive or inconclusive.

Legend:
[1] = molecular target: Voltage-gated inwardly rectifying potassium channel KCNH2 (Homo sapiens) (UniProt Q12809); assay: Human Ether-a-go-go-Related Gene (hERG) channel small molecule antagonists: fluorescence cell-based qHTS assay (AID 1671200); further: nearly all actives have a fitted effect of over 50% in size; further: potency means the concentration at half of the fitted maximal effect
Voltage-gated inwardly rectifying potassium channel KCNH2 (Homo sapiens), sequence (Q12809 whole entry, looked up): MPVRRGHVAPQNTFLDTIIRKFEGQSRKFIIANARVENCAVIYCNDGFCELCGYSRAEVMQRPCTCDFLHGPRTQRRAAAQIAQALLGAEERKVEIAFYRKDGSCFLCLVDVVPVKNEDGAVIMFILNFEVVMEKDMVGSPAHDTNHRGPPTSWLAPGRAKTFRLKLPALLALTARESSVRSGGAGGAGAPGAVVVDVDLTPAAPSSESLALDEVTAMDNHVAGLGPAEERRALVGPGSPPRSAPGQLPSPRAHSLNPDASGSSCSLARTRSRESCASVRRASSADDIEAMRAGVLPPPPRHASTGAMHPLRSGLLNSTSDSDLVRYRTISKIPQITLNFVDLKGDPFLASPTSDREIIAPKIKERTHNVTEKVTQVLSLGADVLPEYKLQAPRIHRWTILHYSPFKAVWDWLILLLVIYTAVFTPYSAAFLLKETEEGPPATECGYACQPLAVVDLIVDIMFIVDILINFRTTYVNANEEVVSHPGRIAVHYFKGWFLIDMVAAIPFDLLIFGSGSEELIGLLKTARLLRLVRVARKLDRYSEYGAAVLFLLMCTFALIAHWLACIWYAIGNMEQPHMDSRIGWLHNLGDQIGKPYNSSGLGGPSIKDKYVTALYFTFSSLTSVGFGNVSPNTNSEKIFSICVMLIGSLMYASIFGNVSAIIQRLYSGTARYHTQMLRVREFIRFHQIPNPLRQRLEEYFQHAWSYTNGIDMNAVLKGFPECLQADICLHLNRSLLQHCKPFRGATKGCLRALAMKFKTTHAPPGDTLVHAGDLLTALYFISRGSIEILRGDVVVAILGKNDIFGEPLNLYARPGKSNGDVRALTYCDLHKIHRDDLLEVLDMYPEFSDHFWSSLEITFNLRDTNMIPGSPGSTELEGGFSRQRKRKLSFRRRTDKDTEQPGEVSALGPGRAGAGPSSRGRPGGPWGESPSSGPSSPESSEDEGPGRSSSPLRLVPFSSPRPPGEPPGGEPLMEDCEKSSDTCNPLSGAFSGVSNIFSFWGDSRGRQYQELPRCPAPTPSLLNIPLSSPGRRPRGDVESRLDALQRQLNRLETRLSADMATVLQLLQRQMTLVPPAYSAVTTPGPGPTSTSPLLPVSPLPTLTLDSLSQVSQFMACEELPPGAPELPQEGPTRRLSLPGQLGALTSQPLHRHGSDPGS
Outline: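 Cell line hERG-U2OS; dye FluxOR II, 1 h RT dark; Tl+ stimulus; ex 480/em 540 nm, read each second for 2 min.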

[2] = molecular target: Cytochrome P450 2C19 (Homo sapiens) (UniProt P33261); assay: Cytochrome P450 Family 2 Subfamily C Member 19 (CYP2C19) small molecule antagonists: luciferase reporter qHTS assay (AID 1671197); further: potency means the concentration at half of the fitted maximal effect; nearly all actives have a fitted effect of over 65% in size
Cytochrome P450 2C19 (Homo sapiens), sequence (P33261 whole entry, looked up): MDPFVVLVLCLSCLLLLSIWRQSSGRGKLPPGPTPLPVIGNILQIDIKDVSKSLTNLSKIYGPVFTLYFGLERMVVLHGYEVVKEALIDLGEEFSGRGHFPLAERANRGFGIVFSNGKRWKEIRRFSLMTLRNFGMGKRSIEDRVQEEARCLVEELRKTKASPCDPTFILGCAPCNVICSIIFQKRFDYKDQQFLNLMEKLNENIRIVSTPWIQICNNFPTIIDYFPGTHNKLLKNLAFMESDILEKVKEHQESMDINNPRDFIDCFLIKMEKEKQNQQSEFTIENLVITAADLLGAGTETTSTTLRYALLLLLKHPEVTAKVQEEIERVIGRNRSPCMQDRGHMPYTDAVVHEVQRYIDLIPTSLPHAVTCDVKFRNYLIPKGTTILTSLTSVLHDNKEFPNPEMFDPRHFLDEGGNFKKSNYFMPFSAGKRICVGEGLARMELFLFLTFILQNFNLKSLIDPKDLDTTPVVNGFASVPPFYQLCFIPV
Outline: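 First, compounds are pinned into enzyme-substrate mix and held 10 min at room temperature. Second, NADPH regeneration solution is added and plates incubate 1 h at 37C. Third, detection reagent is added and luminescence read after 20 min.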

[3] = molecular target: Cytochrome P450 2C9 (Homo sapiens) (UniProt P11712); assay: Cytochrome P450 Family 2 Subfamily C Member 9 (CYP2C9) small molecule antagonists: luciferase reporter qHTS assay (AID 1671198); further: series mostly up to about 120 µM; nearly all actives have a fitted effect of over 50% in size
Cytochrome P450 2C9 (Homo sapiens), sequence (P11712 whole entry, looked up): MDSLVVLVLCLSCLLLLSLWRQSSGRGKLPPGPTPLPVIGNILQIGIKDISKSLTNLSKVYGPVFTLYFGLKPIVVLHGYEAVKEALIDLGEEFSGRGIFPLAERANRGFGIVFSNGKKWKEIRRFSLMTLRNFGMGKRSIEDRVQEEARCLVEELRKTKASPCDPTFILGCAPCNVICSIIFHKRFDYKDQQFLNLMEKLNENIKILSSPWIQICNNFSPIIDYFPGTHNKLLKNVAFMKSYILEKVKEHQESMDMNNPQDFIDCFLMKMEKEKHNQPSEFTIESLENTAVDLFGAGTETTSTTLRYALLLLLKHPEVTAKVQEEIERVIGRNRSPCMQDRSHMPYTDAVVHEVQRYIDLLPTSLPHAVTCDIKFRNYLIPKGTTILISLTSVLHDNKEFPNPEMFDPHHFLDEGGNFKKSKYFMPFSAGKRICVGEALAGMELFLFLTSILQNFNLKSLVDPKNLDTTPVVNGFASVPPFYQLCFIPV
Outline: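 P450-Glo proluciferin substrate with CYP2C9 enzyme; 10 min RT preincubation, then NADPH regeneration 1 h at 37C; luciferin detection reagent 20 min RT, luminescence in relative luminescence units.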

[4] = molecular target: Cytochrome P450 1A2 (Homo sapiens) (UniProt P05177); assay: Cytochrome P450 Family 1 Subfamily A Member 2 (CYP1A2) small molecule antagonists: luciferase reporter qHTS assay (AID 1671199); further: series mostly up to about 120 µM; nearly all actives have a fitted effect of over 50% in size
Cytochrome P450 1A2 (Homo sapiens), sequence (P05177 whole entry, looked up): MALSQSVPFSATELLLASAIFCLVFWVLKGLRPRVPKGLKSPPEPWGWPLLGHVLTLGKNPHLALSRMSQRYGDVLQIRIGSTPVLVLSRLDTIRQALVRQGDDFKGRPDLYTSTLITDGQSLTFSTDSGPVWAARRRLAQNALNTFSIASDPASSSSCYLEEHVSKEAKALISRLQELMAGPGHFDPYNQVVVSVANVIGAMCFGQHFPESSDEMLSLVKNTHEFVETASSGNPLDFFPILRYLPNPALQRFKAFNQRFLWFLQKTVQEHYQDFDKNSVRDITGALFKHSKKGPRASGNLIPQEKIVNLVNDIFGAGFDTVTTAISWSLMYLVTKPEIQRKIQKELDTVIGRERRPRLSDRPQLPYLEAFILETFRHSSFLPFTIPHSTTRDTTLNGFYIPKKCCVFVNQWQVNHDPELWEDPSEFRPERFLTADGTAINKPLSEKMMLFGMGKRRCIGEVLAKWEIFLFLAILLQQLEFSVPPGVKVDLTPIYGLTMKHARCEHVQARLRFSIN
Outline: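 Inhibition of CYP1A2 conversion of proluciferin to luciferin, detected by luminescence. Reaction run 1 h at room temperature with NADPH regeneration after brief compound preincubation.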

| SMILES | Potency [1] | Potency [2] | Potency [3] | Potency [4] |
| --- | --- | --- | --- | --- |
| OCCN1CCN(CCCN2c3ccccc3Sc3ccc(Cl)cc32)CC1 | 2.68 µM (active) |  |  |  |
| Nc1nc2ccc([N+](=O)[O-])cc2s1 | inactive | 35.6 µM (active) |  |  |
| CC1CC(OC(=O)C(O)c2ccccc2)CC(C)(C)N1C (stereo unspecified) | inactive |  | inactive | inactive |
